Results filed as inconclusive are left out. Calls of active or inactive are those of the source. Calls come from the whole dose curve; as a rule, active = well fitted curve in the direction sought with a large enough effect; inconclusive = small, poorly fitted or top-dose-only effect, or another doubt; inactive = no such curve, though single readings can be large; an effect the other way counts as inactive or inconclusive.
Columns and labels:
[1] = KB-3-1 Cancer Cell Toxicity qHTS against the NCATS CANVASS Library (AID 1347366); settings: KB-3-1 viability, CellTiter-Glo luminescence, 72 h; at 46.1 µM (top of the series); note: nearly all actives have a fitted effect of over 75% in size
Summary of the method: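 CellTiter-Glo luminescence measured viability after 72 h at 37C. KB-3-1 cells were seeded at 500 per well in DMEM/10% FBS.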

[2] = qHTS for ATAD5 Agonist screened against the NCATS CANVASS Library (AID 1347367); settings: HEK293T ATAD5-luciferase reporter, luminescence, 16 h; series mostly up to 46.1 µM;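 note: luciferase reporter driven by ATAD5 which rises upon DNA damage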
Summary of the method: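 Genotoxicity via ATAD5-luciferase luminescence after 16 h compound exposure (11-point series) at 37C in HEK293T-ATAD5 cells. CellTiter-Fluor viability read precedes the luminescence read; MMS serves as positive control.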

[3] = MCF7 Cancer Cell Toxicity qHTS against the NCATS CANVASS Library (AID 1347369); settings: MCF7 viability, ATP luminescence (CellTiter-Glo), 72 h; at 46 µM (top of the series)
Summary of the method: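 Cytotoxicity was measured as CellTiterGlo luminescence (ATP) after 72 h at 37 °C. The cells were MCF7 at 500 per well, with an 11-point compound concentration series.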

[4] = qHTS for ATAD5 Antagonist screened against the NCATS CANVASS Library (AID 1347370); settings: HEK293T-ATAD5-luc, 5-FUrd stimulated, luminescence, 16 h; series mostly up to 46.1 µM;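 note: HEK293T cells carrying an ATAD5 luciferase reporter co-treated with 10 µM 5-fluorouridine; nearly all actives have a fitted effect of over 65% in size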
Summary of the method: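 HEK293T cells with stably integrated ATAD5-luciferase reporter, 2000/well, 5 h attachment; compounds plus 10 µM 5-fluorouridine, 16 h at 37 °C. Luciferase luminescence read, with CellTiter-Fluor viability read first.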

[5] = J3T Cancer Cell Toxicity qHTS against the NCATS CANVASS Library (AID 1347371); settings: J3T dog glioma viability, ATP luminescence, 72 h; series mostly up to 46.1 µM;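 note: J3T is a canine glioma cancer cell line seeded at 500 cells per well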
Summary of the method: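 Cells plated at 500 per well, compounds pin-transferred, plates incubated 72 hr at 37C, then CellTiterGlo added and luminescence read to measure ATP content.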

[6] = biological target: Nuclear receptor subfamily 1 group I member 3 (Homo sapiens) (UniProt Q14994); assay: qHTS for Constitutive Androstane Receptor (CAR) Antagonist screened against the NCATS CANVASS Library (AID 1347372); settings: HepG2-hCAR-CYP2B6 luciferase, CITCO-stimulated antagonist mode; series mostly up to 46.1 µM;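 note: cells stimulated with 50 nM CITCO agonist so inhibition reflects antagonism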
Summary of the method: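 HepG2 cells stably carrying hCAR and CYP2B6-2.2kb luciferase reporter, 2500 cells/well, compound with 50 nM CITCO agonist for 24hr at 37C. ONE-Glo luminescence measured CAR activity; CellTiter-Fluor read viability.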

[7] = biological target: Nuclear receptor subfamily 1 group I member 3 (Homo sapiens) (UniProt Q14994); assay: qHTS for Constitutive Androstane Receptor (CAR) Agonist screened against the NCATS CANVASS Library (AID 1347373); settings: HepG2-hCAR-CYP2B6 luciferase reporter, ONE-Glo luminescence; series mostly up to 46.1 µM;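 note: every well also contained 1.5 µM PK11195 alongside the test compound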
Summary of the method: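 HepG2-hCAR-CYP2B6 cells, 2500/well, attached 4hr; cpd + PK11195 1.5uM final; 24hr 37C 5% CO2. CellTiter-Fluor viability read, then ONE-Glo luminescence for CAR activation.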

[8] = 10-beta competent E. coli microbial cell viability qHTS against the NCATS CANVASS Library (AID 1347376); settings: E. coli 10-beta viability, BacTiter-Glo ATP luminescence, overnight; series mostly up to 46.1 µM
Summary of the method: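 E. coli 10-beta, 0.2 OD; cpds 11-pt; o/n 37C, 5% CO2; BacTiter-Glo 20 min RT; luminescence (ATP) = viable cells. Daunomycin ctrl.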

[9] = qHTS for H2AX Agonists against the NCATS CANVASS Library (AID 1347378); settings: CHO-K1 H2AX phosphorylation, HTRF TR-FRET, 3 h; series mostly up to 76.9 µM
Summary of the method: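 Phospho-H2AX (S139) in CHO-K1 lysates measured by HTRF, reported as 665/615 nm emission ratio after 24 hr antibody incubation at room temperature. Cells were first treated with a compound series for 3 hr at 37C (0.76% DMSO final).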

[10] = qHTS for Inflammasome Signaling Inhibitors: IL-1-beta AlphaLISA screen against the NCATS CANVASS Library (AID 1347379); settings: THP-1 LPS/ATP, IL-1B AlphaLISA secretion, 16 h; series mostly up to 57.5 µM;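 note: human THP-1 cells primed with LPS then triggered with ATP; secreted IL-1B measured as AlphaLISA emission at 615 nm; lower signal means less IL-1B release which is the wanted effect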
Summary of the method: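 THP-1 cells pretreated 1 hr with compound (up to 57.5 uM final), then stimulated with LPS (250 ng/mL final) and ATP (1.25 mM final). Secreted IL-1B measured by AlphaLISA after 16 hr; glyburide as positive control.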

[11] = qHTS for Antimalaria activity screened against the NCATS CANVASS Library (AID 1347380);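 note: Plasmodium falciparum strain Dd2 asexual parasites grown in red blood cells; nearly all actives have a fitted effect of over 40% in size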; settings: P. falciparum Dd2 growth, SYBR Green fluorescence, 72 h; series mostly up to 28.7 µM
Summary of the method: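 Dd2 strain, infected erythrocytes 2.5% Hct final / 0.3% parasitemia. 11-pt qHTS titration, 72 h, 37C, 5% O2, 5% CO2. Lysis buffer + SYBR Green, 18 h, fluorescence 485/535 nm.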

[12] = Inflammasome Signaling qHTS Counterscreen: IL-1-beta AlphaLISA counterscreen against the NCATS CANVASS Library (AID 1347381); settings: Purified IL-1beta AlphaLISA signal interference counterscreen; series mostly up to 57.5 µM;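 note: cell-free check with purified IL-1β in medium and no THP-1 cells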
Summary of the method: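 Cell-free interference check: compounds added to medium spiked with 4 pg purified IL-1β. Anti-IL-1β acceptor beads (6 ug/mL) with 0.6 nM biotinylated antibody added for 1 h at RT, then streptavidin donor beads (24 ug/mL) for 30 min in the dark. AlphaLISA read at 680/615 nm.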

[13] = Cytotoxicity qHTS for assessment of Hepg2 cells membrane integrity screened against the NCATS CANVASS Library (AID 1347387); settings: HepG2 LDH release (CytoTox-ONE) fluorescence, 5 h; series mostly up to 46.1 µM
Summary of the method: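 qHTS, 11-pt conc. series, 0.59 nM - 46 uM final; HepG2 2000 cells/well, overnight attachment; 5 hr compound exposure 37C/5% CO2; CytoTox-ONE, 10 min RT; fluorescence ex560/em590 = LDH from damaged membranes.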

[14] = qHTS assay for small molecule disruptors of mitochondrial membrane potential screened against the NCATS CANVASS Library (AID 1347389); settings: HepG2 mitochondrial membrane potential, m-MPI red/green ratio, 1.5 h; series mostly up to 46.1 µM; note: nearly all actives have a fitted effect of over 60% in size
Summary of the method: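 HepG2, 2,000 cells/well, attached overnight; compound 1 hr, 37C, 5% CO2; Mito-MPS dye 30 min, 37C; fluorescence 535 nm (monomer) and 590 nm (aggregate); decreased 590/535 ratio = depolarization.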

[15] = Secretion counterscreen for inhibitors of the SERCaMP assay screened against the NCATS CANVASS Library (AID 1347390); settings: SH-SY5Y constitutive GLuc secretion, luminescence, 20 h; series mostly up to 76.6 µM;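 note: light from luciferase secreted into medium read as a measure of general secretion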
Summary of the method: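 Counterscreen for secretory-pathway interference: after 4 h attachment, SH-SY5Y-GLuc cells were exposed 20 hours to compounds (final 0.001 - 77 uM), then coelenterazine added and GLuc luminescence recorded; Brefeldin A served as control.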

[16] = qHTS for activators of Nrf2/ARE signaling pathway screened against the NCATS CANVASS Library (AID 1347391); settings: ARE-bla HepG2, beta-lactamase reporter, 16 h; series mostly up to 46.1 µM; note: nearly all actives have a fitted effect of over 60% in size
Summary of the method: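 Plate ARE-bla HepG2 cells at 2000/well and let them settle 5 h. Pin-transfer compounds in DMSO, incubate 16 h at 37C. Load CCF4 for 2 h at room temperature and read blue/green fluorescence.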

[17] = qHTS for activators of dead-cell proteases activity screened against the NCATS CANVASS Library (AID 1347392); settings: HepG2 cytotoxicity, dead-cell protease luminescence, 5 h; series mostly up to 46.1 µM;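 note: luminescence from protease leaking out of membrane-damaged cells cleaving impermeant substrate; rising signal means more cytotoxicity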
Summary of the method: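 HepG2 cells, 2000/well, attached 18 h at 37C, then exposed to compounds (11-point qHTS) for 5 h. Dead-cell protease release read as luminescence from cell-impermeant AAF-aminoluciferin substrate after 15 min at room temperature.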

[18] = qHTS for inhibitors of ER calcium dysfunction: SERCaMP assay screened against the NCATS CANVASS Library (AID 1347393); settings: SH-SY5Y GLuc-SERCaMP secretion, thapsigargin, luminescence; series mostly up to 76.6 µM;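 note: lower secreted reporter signal means inhibitor of ER calcium depletion; nearly all actives have a fitted effect of over 40% in size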
Summary of the method: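 SH-SY5Y GLuc-SERCaMP, 1000 cells/well, 4 h attach; cpd 16 h, 37C/5% CO2; thapsigargin (added as 6x 600 nM) 4 h; coelenterazine; luminescence. Reduced reporter release = ER Ca stabilization.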

[19] = Vero-766 cells viability qHTS against the NCATS CANVASS Library: Counterscreen for Zika virus inhibition assay (AID 1347394); settings: Vero 766 viability, CellTiter-Glo luminescence, 72 h; series mostly up to 46.1 µM; note: nearly all actives have a fitted effect of over 60% in size
Summary of the method: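 CellTiter Glo luminescence measured cytotoxicity after 72 h at 37C in uninfected Vero 766 cells, plated at 1000 cells/well. Compounds were applied in an 11-point series. Wells without cells defined 100% inhibition.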

[20] = qHTS for inhibitors of Wild type Zika virus screened against the NCATS CANVASS Library (AID 1347396); settings: Vero cells, Zika virus CPE, CellTiter-Glo, 72 h; series mostly up to 45.9 µM;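 note: ATP luminescence of surviving cells so rescue from viral cell killing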
Summary of the method: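 Using ATP-based luminescence (CellTiter Glo), this screen scores rescue of Vero 766 cells from wild-type Zika killing at 72 h post-infection. Compounds are tested in a concentration series.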

Measured: outcome

Chain of Nuclear receptor subfamily 1 group I member 3 (Homo sapiens) (Q14994 whole entry, looked up): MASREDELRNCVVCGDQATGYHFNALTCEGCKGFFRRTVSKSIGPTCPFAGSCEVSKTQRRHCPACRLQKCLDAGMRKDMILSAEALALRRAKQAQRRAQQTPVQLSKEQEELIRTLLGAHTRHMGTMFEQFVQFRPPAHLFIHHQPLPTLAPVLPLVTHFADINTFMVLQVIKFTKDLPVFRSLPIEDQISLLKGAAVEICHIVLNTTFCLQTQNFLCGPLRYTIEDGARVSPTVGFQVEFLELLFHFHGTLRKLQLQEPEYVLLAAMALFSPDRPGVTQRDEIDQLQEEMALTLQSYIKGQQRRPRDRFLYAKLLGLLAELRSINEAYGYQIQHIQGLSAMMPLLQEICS

CN1CCC[C@@H]1c1cccnc1
inactive: all assays above

From PubChem BioAssay (NCATS)
